According to the supplement of paper PMC10849652:
Of roughly 7,900 targets only a part is listed; those with a hit were picked by preference. About 0.6% of all pairs of compound and target were hits.

Tests used:
Assay in all cases: log2 fold change, soluble protein after heating vs DMSO (PISA); higher = thermal stabilisation; K562 cells, 10 uM, 30 min; active = over 0.2 and 3.5 SD of the protein, either way, in both replicates (recomputed)
[1] = compound: COC1=CC=C(C=C1)CN2C=CC3=C2C=C(C=C3)C(=O)NO
Outline: (§1)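 K562 cells at 2×10^6 cells/mL were treated for 30 min with 10 μM compound, and aliquots were heated for 3 min over 48°C-58°C before pooling. Extraction used PBS with 0.5% NP-40 at 4°C, and soluble protein was the supernatant after 21,000xg for 90 min, measured by TMTpro 16plex LC-MS/MS with channel sums equalised. Thermal stability values, relative to control samples and from duplicates, are log2 fold changes.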

[2] = compound: CON(C)C(=O)N1N=C(c2cc(F)ccc2F)S[C@@]1(CCCN)c1ccccc1 [filanesib]
Outline: as §1

[3] = compound: CO[C@H]1C[C@@H]2CC[C@@H](C)[C@@](O)(O2)C(=O)C(=O)N2CCCC[C@H]2C(=O)O[C@H]([C@H](C)C[C@@H]2CC[C@H](n3cnnn3)[C@H](OC)C2)CC(=O)[C@H](C)/C=C(\C)[C@@H](O)[C@@H](OC)C(=O)[C@H](C)C[C@H](C)/C=C/C=C/C=C/1C [zotarolimus]
Outline: as §1

[4] = compound: COc1cc(C(=O)O)ccc1NC(=O)[C@@H]1N[C@@H](CC(C)(C)C)[C@](C#N)(c2ccc(Cl)cc2F)[C@H]1c1cccc(Cl)c1F [idasanutlin]
Outline: as §1

[5] = compound: COc1cc(Nc2ncc3c(n2)-c2ccc(Cl)cc2C(c2c(F)cccc2OC)=NC3)ccc1C(=O)O [alisertib]
Outline: as §1

[6] = compound: COc1cc2nc(-c3cc(F)ccc3O)nc(N[C@@H]3CNC[C@H]3C(C)(C)O)c2cc1OC
Outline: as §1

[7] = compound: COc1cc2ncnc(Nc3ccc(F)c(Cl)c3)c2cc1OCCCN1CCOCC1 [gefitinib]
Outline: as §1

[8] = compound: COc1cccc2cc(-c3nc([C@H]4CC[C@H](C(=O)O)CC4)n4ncnc(N)c34)[nH]c12
Outline: as §1

[9] = compound: CS(=O)(=O)CCNCc1ccc(-c2ccc3ncnc(Nc4ccc(OCc5cccc(F)c5)c(Cl)c4)c3c2)o1 [lapatinib]
Outline: as §1

[10] = compound: CS(=O)(=O)N1CCN(Cc2cc3nc(-c4cccc5[nH]ncc45)nc(N4CCOCC4)c3s2)CC1 [pictilisib]
Outline: as §1

[11] = compound: CS(=O)(=O)c1ccc(-c2cnc(N)c(C(=O)Nc3ccccc3)n2)cc1
Outline: as §1

[12] = compound: C[C@@H](Oc1cc(-c2cnn(C3CCNCC3)c2)cnc1N)c1c(Cl)ccc(F)c1Cl [crizotinib]
Outline: as §1

[13] = compound: C[C@@H]1COCCN1C2=NC(=NC(=C2)C3(CC3)S(=O)(=O)C)C4=C5C=CNC5=CC=C4
Outline: as §1

[14] = compound: C[C@H](C1=CC=C(C=C1)C(=O)NC2=C3C=CNC3=NC=C2)N
Outline: as §1

[15] = compound: C[C@H](Nc1ncnc2nc[nH]c12)c1cc2cccc(Cl)c2c(=O)n1-c1ccccc1 [duvelisib]
Outline: as §1

[16] = compound: Cc1cc(Nc2cc(CN3CCOCC3)c3nc(C)c(Cc4ccc(Cl)cc4F)n3n2)n[nH]1 [gandotinib]
Outline: as §1

[17] = compound: Cc1cc(Nc2cc(N3CCN(C)CC3)nc(Sc3ccc(NC(=O)C4CC4)cc3)n2)n[nH]1 [tozasertib]
Outline: as §1

[18] = compound: Cc1cc(SCc2sc(-c3ccc(C(F)(F)F)cc3)nc2C)ccc1OCC(=O)O
Outline: as §1

[19] = compound: Cc1ccc(-n2nc(C(C)(C)C)cc2NC(=O)Nc2ccc(OCCN3CCOCC3)c3ccccc23)cc1 [doramapimod]
Outline: as §1

[20] = compound: Cc1ccc(C(=O)N(CCCN)[C@@H](c2nc3cc(Cl)ccc3c(=O)n2Cc2ccccc2)C(C)C)cc1 [ispinesib]
Outline: as §1

Measured: log2 fold change

CCNH (UniProt P51946)
Sequence of UniProt P51946 (P51946 whole entry, looked up): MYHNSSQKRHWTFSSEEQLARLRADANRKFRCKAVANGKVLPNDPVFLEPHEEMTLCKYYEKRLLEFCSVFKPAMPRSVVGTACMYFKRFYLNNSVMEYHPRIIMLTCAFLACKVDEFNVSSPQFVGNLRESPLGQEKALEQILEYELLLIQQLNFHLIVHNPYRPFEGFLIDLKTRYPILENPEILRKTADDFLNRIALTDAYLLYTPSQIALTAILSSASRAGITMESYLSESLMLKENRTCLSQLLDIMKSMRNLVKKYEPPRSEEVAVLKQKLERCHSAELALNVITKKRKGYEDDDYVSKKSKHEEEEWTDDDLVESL
inactive: [1] 0.043 | [2] 0.005 | [3] -0.044 | [4] 0.018 | [5] -0.011 | [6] 0.026 | [7] -0.03 | [8] -0.002 | [9] 0.023 | [10] 0.007 | [11] -0.033 | [12] 0.033 | [13] 0.048 | [14] -0.031 | [15] 0.037 | [16] 0.013 | [17] 0.046 | [18] -0.01 | [19] -0.086 | [20] 0.098

CPQ (UniProt Q9Y646)
Sequence of UniProt Q9Y646 (Q9Y646 whole entry, looked up): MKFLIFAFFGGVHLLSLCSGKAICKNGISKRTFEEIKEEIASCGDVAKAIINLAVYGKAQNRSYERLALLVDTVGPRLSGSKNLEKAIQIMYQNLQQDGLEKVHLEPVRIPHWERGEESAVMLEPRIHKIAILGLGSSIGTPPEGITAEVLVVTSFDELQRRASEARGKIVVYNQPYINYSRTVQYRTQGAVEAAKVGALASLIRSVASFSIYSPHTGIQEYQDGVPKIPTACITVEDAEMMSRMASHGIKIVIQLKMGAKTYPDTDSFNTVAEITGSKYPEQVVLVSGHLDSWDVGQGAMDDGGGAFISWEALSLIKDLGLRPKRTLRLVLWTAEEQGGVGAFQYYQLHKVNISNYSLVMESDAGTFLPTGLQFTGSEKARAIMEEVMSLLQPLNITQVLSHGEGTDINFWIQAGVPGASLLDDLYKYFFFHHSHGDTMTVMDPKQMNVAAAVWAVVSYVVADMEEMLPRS
inactive: [1] -0.014 | [2] -0.05 | [3] -0.058 | [4] -0.093 | [5] -0.054 | [6] 0.01 | [7] 0.038 | [8] 0.047 | [9] -0.014 | [10] 0.027 | [11] -0.013 | [12] -0.023 | [13] -0.001 | [14] 0.049 | [15] -0.113 | [16] 0.055 | [17] 0.004 | [18] -0.058 | [19] 0.03 | [20] 0.011

CSK (UniProt P41240)
inactive: [1] 0.034 | [2] -0.049 | [3] 0.007 | [4] -0.056 | [5] -0.018 | [6] 0.024 | [7] 0.024 | [8] -0.049 | [9] 0.008 | [10] 0.02 | [11] 0.082 | [12] -0.033 | [13] 0.112 | [14] -0.004 | [15] -0.018 | [16] -0.018 | [17] 0.026 | [18] 0.046 | [19] 0.003 | [20] -0.028

CDK9 isoform 2 (UniProt P50750)
inactive: [1] -0.103 | [2] 0.154 | [3] 0.015 | [4] 0.114 | [5] -0.093 | [6] -0.182 | [7] -0.031 | [8] -0.067 | [9] -0.055 | [10] 0.014 | [11] -0.017 | [12] -0.103 | [13] -0.075 | [14] 0.189 | [15] -0.076 | [16] -0.054 | [17] -0.031 | [18] 0.03 | [19] 0.066 | [20] -0.013

CAMSAP1 isoform 3 (UniProt Q5T5Y3)
inactive: [1] 0.011 | [2] -0.015 | [3] 0.045 | [4] 0.091 | [5] 0.039 | [6] 0.169 | [7] -0.034 | [8] 0.056 | [9] 0.095 | [10] 0.118 | [11] 0.05 | [12] -0.11 | [13] 0.073 | [14] 0.041 | [15] -0.019 | [16] -0.039 | [17] -0.04 | [18] 0.02 | [19] 0.008 | [20] -0.124

CRLF3 (UniProt Q8IUI8)
inactive: [1] -0.006 | [2] -0.049 | [3] 0.016 | [4] 0.039 | [5] 0.005 | [6] -0.05 | [7] 0.018 | [8] 0.014 | [9] 0.035 | [10] 0.051 | [11] 0.053 | [12] -0.015 | [13] 0.048 | [14] 0.017 | [15] 0.076 | [16] 0.016 | [17] 0.021 | [18] 0.019 | [19] 0.138 | [20] -0.059

CDK5 (UniProt Q00535)
inactive: [1] 0.004 | [2] 0.024 | [3] -0.003 | [4] -0.099 | [5] -0.046 | [6] 0.054 | [7] 0.002 | [8] 0 | [9] -0.033 | [10] -0.011 | [11] 0.019 | [12] -0.076 | [13] 0.037 | [14] -0.022 | [15] 0.001 | [16] -0.003 | [17] -0.055 | [18] 0.008 | [19] 0.088 | [20] -0.033

CAD (UniProt P27708)
Sequence of UniProt P27708 (P27708 whole entry, looked up): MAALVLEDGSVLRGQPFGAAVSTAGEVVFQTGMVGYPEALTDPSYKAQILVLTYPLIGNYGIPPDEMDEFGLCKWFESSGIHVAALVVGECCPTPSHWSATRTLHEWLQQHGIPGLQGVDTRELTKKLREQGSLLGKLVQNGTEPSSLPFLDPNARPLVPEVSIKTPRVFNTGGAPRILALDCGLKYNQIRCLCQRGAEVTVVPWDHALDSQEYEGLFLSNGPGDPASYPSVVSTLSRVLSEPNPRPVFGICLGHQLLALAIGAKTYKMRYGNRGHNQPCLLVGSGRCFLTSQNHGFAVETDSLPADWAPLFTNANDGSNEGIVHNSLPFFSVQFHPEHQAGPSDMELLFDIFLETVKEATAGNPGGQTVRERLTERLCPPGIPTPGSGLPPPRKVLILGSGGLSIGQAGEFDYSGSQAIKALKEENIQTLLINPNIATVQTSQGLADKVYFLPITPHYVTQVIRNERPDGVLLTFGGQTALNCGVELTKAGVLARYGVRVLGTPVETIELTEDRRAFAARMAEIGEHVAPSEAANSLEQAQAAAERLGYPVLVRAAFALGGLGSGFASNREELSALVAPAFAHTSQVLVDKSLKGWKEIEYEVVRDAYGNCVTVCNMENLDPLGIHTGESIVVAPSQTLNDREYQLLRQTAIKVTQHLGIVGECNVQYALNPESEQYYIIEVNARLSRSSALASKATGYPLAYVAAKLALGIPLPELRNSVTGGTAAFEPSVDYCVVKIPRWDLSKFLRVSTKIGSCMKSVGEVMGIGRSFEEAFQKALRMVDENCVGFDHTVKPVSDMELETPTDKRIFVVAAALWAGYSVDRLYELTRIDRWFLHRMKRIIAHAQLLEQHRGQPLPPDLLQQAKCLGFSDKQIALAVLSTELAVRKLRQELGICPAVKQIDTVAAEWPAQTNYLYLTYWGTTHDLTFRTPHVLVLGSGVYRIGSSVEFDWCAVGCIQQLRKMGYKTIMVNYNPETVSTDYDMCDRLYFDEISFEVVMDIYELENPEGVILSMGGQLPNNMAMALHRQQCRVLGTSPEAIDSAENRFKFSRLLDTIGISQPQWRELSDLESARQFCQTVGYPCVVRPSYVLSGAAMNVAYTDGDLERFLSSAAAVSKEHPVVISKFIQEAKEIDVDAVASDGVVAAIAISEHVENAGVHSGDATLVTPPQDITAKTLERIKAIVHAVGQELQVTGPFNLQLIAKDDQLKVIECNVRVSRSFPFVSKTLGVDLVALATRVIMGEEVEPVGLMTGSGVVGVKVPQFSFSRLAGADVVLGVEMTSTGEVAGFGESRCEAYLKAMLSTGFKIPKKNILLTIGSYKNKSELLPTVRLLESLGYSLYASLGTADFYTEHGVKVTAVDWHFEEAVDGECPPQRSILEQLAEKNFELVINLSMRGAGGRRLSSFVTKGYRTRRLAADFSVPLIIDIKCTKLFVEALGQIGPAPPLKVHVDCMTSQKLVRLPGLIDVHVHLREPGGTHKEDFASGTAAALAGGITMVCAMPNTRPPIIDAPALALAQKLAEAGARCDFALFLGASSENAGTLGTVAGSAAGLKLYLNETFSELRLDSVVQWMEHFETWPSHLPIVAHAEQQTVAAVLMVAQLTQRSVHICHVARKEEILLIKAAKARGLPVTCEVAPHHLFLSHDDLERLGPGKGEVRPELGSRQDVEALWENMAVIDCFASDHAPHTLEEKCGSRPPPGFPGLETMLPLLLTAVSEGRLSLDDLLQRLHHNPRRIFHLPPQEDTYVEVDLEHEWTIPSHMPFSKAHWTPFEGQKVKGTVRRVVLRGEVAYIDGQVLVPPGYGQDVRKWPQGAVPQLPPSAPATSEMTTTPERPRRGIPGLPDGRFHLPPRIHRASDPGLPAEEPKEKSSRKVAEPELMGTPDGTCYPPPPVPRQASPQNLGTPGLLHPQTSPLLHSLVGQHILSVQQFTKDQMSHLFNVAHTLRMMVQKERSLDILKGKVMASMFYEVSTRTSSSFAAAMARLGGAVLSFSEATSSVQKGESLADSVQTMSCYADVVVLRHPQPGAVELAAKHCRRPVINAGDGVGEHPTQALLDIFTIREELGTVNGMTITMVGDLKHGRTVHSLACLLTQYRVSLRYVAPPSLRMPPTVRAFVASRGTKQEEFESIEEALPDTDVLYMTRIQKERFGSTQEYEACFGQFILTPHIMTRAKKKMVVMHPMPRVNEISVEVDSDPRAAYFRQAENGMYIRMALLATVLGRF
inactive: [1] 0.019 | [2] -0.054 | [3] -0.014 | [4] -0.03 | [5] -0.058 | [6] -0.011 | [7] -0.044 | [8] 0.047 | [9] -0.031 | [10] -0.04 | [11] 0.014 | [13] 0 | [14] 0.033 | [15] -0.013 | [16] -0.013 | [17] -0.115 | [18] 0.053 | [19] -0.028 | [20] -0.106
active: [12] -0.271

CES2 isoform 4 (UniProt O00748)
Sequence of UniProt O00748 (O00748 whole entry, looked up): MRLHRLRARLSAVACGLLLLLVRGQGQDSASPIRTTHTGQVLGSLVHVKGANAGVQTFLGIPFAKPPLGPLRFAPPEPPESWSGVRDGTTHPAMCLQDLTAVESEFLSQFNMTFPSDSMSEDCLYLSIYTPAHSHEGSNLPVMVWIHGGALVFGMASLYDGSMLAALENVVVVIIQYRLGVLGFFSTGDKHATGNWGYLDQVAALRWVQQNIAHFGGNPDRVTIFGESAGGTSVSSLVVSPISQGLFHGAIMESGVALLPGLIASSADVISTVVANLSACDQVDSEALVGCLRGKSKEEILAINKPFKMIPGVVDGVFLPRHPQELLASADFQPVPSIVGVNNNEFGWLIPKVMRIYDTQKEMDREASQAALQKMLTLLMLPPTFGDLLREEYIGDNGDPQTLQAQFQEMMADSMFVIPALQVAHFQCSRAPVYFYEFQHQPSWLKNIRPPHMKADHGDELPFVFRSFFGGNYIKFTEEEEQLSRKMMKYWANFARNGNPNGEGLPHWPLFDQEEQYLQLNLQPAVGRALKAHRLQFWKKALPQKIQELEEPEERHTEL
inactive: [1] -0.099 | [2] 0.055 | [3] 0.078 | [4] 0.053 | [5] 0.023 | [6] -0.044 | [7] 0.03 | [8] -0.145 | [9] 0.161 | [10] 0.103 | [11] 0.162 | [12] 0.154 | [13] 0.03 | [14] -0.079 | [15] 0.019 | [16] 0.048 | [17] -0.093 | [18] -0.188 | [19] 0.144 | [20] -0.047

CHMP4C (UniProt Q96CF2)
Sequence of UniProt Q96CF2 (Q96CF2 whole entry, looked up): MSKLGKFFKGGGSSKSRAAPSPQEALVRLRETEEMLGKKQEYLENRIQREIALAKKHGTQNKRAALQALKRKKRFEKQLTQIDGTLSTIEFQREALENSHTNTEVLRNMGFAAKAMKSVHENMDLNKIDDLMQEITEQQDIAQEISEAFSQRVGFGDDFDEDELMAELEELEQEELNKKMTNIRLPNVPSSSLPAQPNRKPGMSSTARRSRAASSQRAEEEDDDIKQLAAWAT
inactive: [1] 0.163 | [2] 0.014 | [3] -0.028 | [4] -0.001 | [5] 0.037 | [6] 0.064 | [7] -0.014 | [8] 0.02 | [9] -0.027 | [10] -0.005 | [11] -0.044 | [12] -0.007 | [13] -0.256 | [14] -0.003 | [15] 0.067 | [16] 0.073 | [17] -0.024 | [18] 0.03 | [19] -0.046 | [20] -0.079

CBS (UniProt P35520)
Sequence of UniProt P35520 (P35520 whole entry, looked up): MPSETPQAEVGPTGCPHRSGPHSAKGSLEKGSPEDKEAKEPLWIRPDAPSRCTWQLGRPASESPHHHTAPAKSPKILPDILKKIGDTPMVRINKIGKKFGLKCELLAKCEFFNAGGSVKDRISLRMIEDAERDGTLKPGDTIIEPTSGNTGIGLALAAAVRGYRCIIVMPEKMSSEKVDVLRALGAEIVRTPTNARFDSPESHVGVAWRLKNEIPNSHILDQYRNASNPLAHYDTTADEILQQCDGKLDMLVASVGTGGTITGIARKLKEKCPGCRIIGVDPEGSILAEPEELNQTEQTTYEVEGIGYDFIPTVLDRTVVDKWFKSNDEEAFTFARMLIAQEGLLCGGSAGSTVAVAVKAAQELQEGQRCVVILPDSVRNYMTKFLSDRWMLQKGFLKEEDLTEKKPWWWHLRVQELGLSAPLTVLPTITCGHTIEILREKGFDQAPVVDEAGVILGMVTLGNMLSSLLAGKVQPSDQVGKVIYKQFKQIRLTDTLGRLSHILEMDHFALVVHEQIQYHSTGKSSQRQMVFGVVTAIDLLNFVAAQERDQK
inactive: [2] -0.05 | [3] 0.044 | [4] 0.014 | [5] -0.073 | [6] 0.024 | [7] 0.007 | [8] 0.011 | [9] -0.026 | [10] 0.043 | [11] -0.024 | [12] 0.044 | [13] 0.023 | [14] -0.054 | [15] 0.027 | [16] -0.033 | [17] -0.032 | [18] -0.031 | [19] -0.076 | [20] -0.019
active: [1] -0.225

CNN2 (UniProt Q99439)
Sequence of UniProt Q99439 (Q99439 whole entry, looked up): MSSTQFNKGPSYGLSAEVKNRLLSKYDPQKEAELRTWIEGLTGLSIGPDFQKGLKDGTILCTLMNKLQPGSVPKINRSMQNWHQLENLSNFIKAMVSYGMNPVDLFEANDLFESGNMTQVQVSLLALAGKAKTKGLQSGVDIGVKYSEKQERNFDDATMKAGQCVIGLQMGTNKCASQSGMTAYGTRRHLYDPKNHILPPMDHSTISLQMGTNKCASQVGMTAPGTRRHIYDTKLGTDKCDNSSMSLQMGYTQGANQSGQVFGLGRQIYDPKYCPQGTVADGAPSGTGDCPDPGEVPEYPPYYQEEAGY
inactive: [1] -0.008 | [2] -0.058 | [3] -0.002 | [4] -0.029 | [5] -0.007 | [6] 0.021 | [7] 0.012 | [8] -0.065 | [9] -0.041 | [10] -0.054 | [11] -0.003 | [12] -0.058 | [13] 0.058 | [14] -0.005 | [15] -0.017 | [16] -0.088 | [17] 0.092 | [18] 0.012 | [19] 0.007 | [20] -0.059

CD81 (UniProt P60033)
inactive: [1] -0.051 | [2] 0.049 | [3] 0.003 | [4] -0.014 | [5] -0.007 | [6] 0.008 | [7] 0.043 | [8] 0.052 | [9] -0.032 | [10] 0.138 | [11] -0.03 | [12] 0.162 | [13] 0.107 | [14] -0.232 | [15] -0.041 | [16] 0.019 | [17] -0.007 | [18] -0.084 | [19] -0.025 | [20] 0.207

C9orf64 (UniProt Q5T6V5)
inactive: [1] 0.07 | [2] -0.091 | [3] 0.038 | [4] -0.062 | [5] 0.078 | [6] -0.079 | [7] -0.062 | [8] -0.022 | [9] 0.043 | [10] -0.055 | [11] 0.049 | [12] -0.329 | [13] 0.091 | [14] 0 | [15] 0.096 | [16] -0.128 | [17] -0.012 | [18] 0.097 | [19] -0.005 | [20] -0.207

COMT (UniProt P21964)
Sequence of UniProt P21964 (P21964 whole entry, looked up): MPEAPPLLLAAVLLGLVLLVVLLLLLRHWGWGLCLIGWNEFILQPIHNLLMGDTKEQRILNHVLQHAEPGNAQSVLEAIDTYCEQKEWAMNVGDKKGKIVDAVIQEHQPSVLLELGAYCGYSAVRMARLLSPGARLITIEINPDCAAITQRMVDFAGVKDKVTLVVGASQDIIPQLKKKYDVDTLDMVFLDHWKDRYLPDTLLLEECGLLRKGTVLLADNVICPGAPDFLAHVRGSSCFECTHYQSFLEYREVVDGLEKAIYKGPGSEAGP
active: [12] 0.352 | [20] 0.235
inactive: [1] -0.097 | [2] -0.054 | [3] 0.034 | [4] -0.093 | [5] 0.009 | [6] 0.15 | [7] 0.043 | [8] 0.004 | [9] -0.042 | [10] 0.136 | [11] 0.04 | [13] 0.053 | [14] -0.081 | [15] 0.109 | [16] 0.031 | [17] -0.028 | [18] 0.02 | [19] 0

CD53 (UniProt P19397)
inactive: [1] -0.1 | [2] 0.025 | [3] -0.022 | [4] 0.084 | [5] -0.04 | [6] 0.154 | [7] 0.053 | [8] 0.102 | [9] -0.208 | [10] 0.276 | [11] 0.101 | [12] 0.047 | [13] 0.005 | [14] -0.084 | [15] 0.234 | [16] -0.016 | [17] -0.165 | [18] -0.11 | [19] 0.103 | [20] 0.023
